Screening results from PubChem.
HP1b chromo inh – HTS for Inhibitors of HP1-beta Chromodomain Interactions with Methylated Histone Tails; AID 540317, 2011; actives 0.56% (n = 390,000); AlphaScreen HP1-beta / biotin-H3K9me3 peptide binding; Potency, µM (titrated, usually from 114 µM), inactives show at the highest dose activity change, negative = inhibition, hits mostly inhibitors; Chromobox protein homolog 1 (Homo sapiens), P83916; note: nearly all actives have a fitted effect of over 70% in size
Target sequence (P83916 whole entry, looked up): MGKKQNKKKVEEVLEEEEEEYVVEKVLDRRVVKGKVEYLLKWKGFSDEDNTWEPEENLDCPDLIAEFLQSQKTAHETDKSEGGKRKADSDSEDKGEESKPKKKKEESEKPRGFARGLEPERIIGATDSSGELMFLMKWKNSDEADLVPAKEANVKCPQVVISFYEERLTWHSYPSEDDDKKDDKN
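HP1-beta protein (50 nM final) preincubated 30 min at room temperature with biotinylated H3(1-18)K9me3 peptide (50 nM) in PBS pH 7.4, 0.01% Tween-20, then compound added for 30 min. AlphaScreen streptavidin donor/nickel chelate acceptor beads (10 ug/mL final), 30 min dark, luminescence read.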
BAZ2B inh – qHTS Assay for Inhibitors of BAZ2B; Bromodomain adjacent to zinc finger domain protein 2B (Homo sapiens), Q9UIF8; AlphaScreen BAZ2B-H3K14Ac peptide displacement; Potency, µM (titrated, usually from 114 µM), for the others: at the top dose activity change, negative = inhibition, hits mostly inhibitors; actives 4.4% (n = 360,000); AID 504333, 2011; note: % is set by controls: 0 for no effect and ±100 for the full control effect; nearly all actives have a fitted effect of over 60% in size
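AlphaScreen luminescence quantifies BAZ2B engagement of H3K14Ac peptide; the protein and biotinylated peptide are both at 50 nM final, buffer PBS pH 7.4 with 0.01% Tween-20, all steps at room temperature.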
Sfp PPTase inh – qHTS Assay for Inhibitors of Bacillus subtilis Sfp phosphopantetheinyl transferase (PPTase) | 4'-phosphopantetheinyl transferase ffp (Bacillus subtilis), Q9F4F7 | Biochemical Sfp PPTase activity, qHTS | Potency, µM, without a hit: largest response in the series, negative = inhibition, most hits filed as inhibitors | actives 3.5% (n = 310,000);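 note: the enzyme is Sfp with the accession as filed and its product quenches rhodamine fluorescence; 0% = enzyme reaction without inhibitor and -100% = no enzyme wells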
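After 15 min at room temperature with compound, 15 nM Sfp received 5 uM rhodamine-CoA plus 12.5 uM BHQ-2-ybbR (50 mM Hepes pH 7.6, 10 mM MgCl2). Rate came from the fluorescence difference over 30 min, ex 525/em 598 nm.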
PLK1 PBD block – qHTS for Inhibitors of PLK1-PDB (polo-like kinase 1 - polo-box domain): Primary Screen; Plk1 PBD binding of FITC phosphopeptide, fluorescence polarization; Potency, µM, without a hit: max response, negative = inhibition, hits mostly inhibitors; actives 2.8% (n = 360,000); AID 720504, 2013; note: series mostly up to about 57 µM; % is set by controls: 0 for no effect and ±100 for the full control effect; nearly all actives have a fitted effect of over 65% in size
JMJD2A Tudor – qHTS Assay for Inhibitors of JMJD2A-Tudor Domain; actives 4.4% (n = 390,000); Potency, µM (top dose mostly 114 µM), without a hit: at the top dose activity change, negative = inhibition, most hits filed as inhibitors; AlphaScreen JMJD2A-Tudor / H3K4me3 peptide binding; note: % is set by controls: 0 for no effect and ±100 for the full control effect; nearly all actives have a fitted effect of over 50% in size
G9a inh – qHTS Assay for Inhibitors of Histone Lysine Methyltransferase G9a; G9a H3K9 monomethylation, AlphaScreen, 2 h; Histone-lysine N-methyltransferase EHMT2 (Homo sapiens), Q96KQ7; AID 504332, 2011; actives 8.8% (n = 350,000); Potency, µM (series often up to 102 µM), for inactives: at the highest dose activity, negative = inhibition, hits mostly inhibitors; note: % is set by controls: 0 for no effect and ±100 for the full control effect; nearly all actives have a fitted effect of over 75% in size
Target sequence (Q96KQ7 913-1193 limits assumed): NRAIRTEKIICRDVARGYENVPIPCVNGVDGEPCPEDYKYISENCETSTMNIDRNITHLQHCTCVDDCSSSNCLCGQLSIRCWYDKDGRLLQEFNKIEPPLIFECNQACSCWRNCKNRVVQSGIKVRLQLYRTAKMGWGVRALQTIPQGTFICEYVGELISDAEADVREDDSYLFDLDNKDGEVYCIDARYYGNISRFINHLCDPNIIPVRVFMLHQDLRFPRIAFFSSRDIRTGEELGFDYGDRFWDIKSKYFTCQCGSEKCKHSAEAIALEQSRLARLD
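AlphaScreen read-out: biotin-H3K9 peptide (500 nM) methylation by 20 nM enzyme with 20 uM SAM, 2 h at room temperature after 15 min compound preincubation; anti-monomethyl H3K9 antibody plus donor/acceptor beads, 10 min dark.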
Numbers without * were called inactive; ? = inconclusive; · = not tested or not shown; [ ] = dose if it differs, or a comment. Hits are enriched below; roughly 12% of the tested compounds scored in any of these assays. Calls come from the whole dose curve; as a rule, active = well fitted curve in the direction sought with a large enough effect; inconclusive = small, poorly fitted or top-dose-only effect, or another doubt; inactive = no such curve, though single readings can be large; an effect the other way counts as inactive or inconclusive. Potency is the fitted concentration of half-maximal effect.

SMILES | HP1b chromo inh | BAZ2B inh | Sfp PPTase inh | PLK1 PBD block | JMJD2A Tudor | G9a inh
CCOc1ccc(NC(=O)Cn2c(=O)n(Cc3ccc(C(=O)NCc4ccc5c(c4)OCO5)cc3)c(=O)c3ccccc32)cc1 | 20.9% | 1.5% | · | · | -20.1% | -0.5%[59 µM]
CCCCCCCCOc1ccc(C2OC34CCCCC3C(C#N)(C#N)C2(C#N)C(=N)O4)cc1 (centres undefined) | 191.3% | 86.0% | -10.2% | 23.8µM* | -5.5%[11.4 µM] | ?
COc1ccc2[nH]cc(CCNc3ccnc(-c4cccc(NS(C)(=O)=O)c4)n3)c2c1 | · | · | 2.4% | · | · | ·
Cc1cc(-c2n[nH]c(=S)n2/N=C/c2ccccc2[N+](=O)[O-])n[nH]1 | ? | ? | ? | -17.9% | 3.55µM* | 0.398µM*
COC(=O)C1=C(C)N(CC(C)C)C(=O)/C1=C\c1cccs1 | 15.8µM* | 50.1µM* | 2.9% | -8.7% | 44.7µM* | 39.8µM*
Cn1c(C(=O)Nc2ccc3c(c2)OCCO3)cc2sccc21 | -18.5% | ? | -20.2% | -13.5% | ? | 50.1µM*
COc1ccc(-c2cc(C(=O)NCc3ccco3)c3ccccc3n2)c(OC)c1 | 34.9% | ? | 0.3% | -9.6% | -20.2% | ·
O=C(NC1CCS(=O)(=O)C1)c1cccs1 (centres undefined) | 25.0% | 0.5% | -0.9% | -9.1% | -1.4% | 15.6%
O=C1CCCc2ccccc2N1Cc1ccc(Cl)cc1 | 50.5% | 8.6% | 6.6% | 0.1% | -7.4% | 38.6%
Oc1cccc(C2c3[nH]c4ccccc4c3CCN2Cc2ccoc2)c1 (centres undefined) | -16.2% | ? | 5.2% | -13.0% | ? | -39.4%
S=c1[nH]nc(Cc2c[nH]c3ccccc23)o1 | 13.3% | -3.8% | -9.6% | -14.8% | 79.4µM* | 1.58µM*
Cc1cnc(CNc2cc(-c3ccc4c(c3)OCO4)ncn2)cn1 | · | · | 6.9% | · | · | ?
Cc1ccccc1OCC(=O)NN1Cc2ccccc2C1=N | 0.7% | -16.9% | 11.8% | 26.7µM* | 0.0%[11.4 µM] | -37.3%
O=C(O)CC(Cc1ccc(Cl)cc1)C(=O)Nc1cc(Cl)ccc1Cl (centres undefined) | 27.3% | 36.1% | 19.9% | -5.9% | -9.7% | -16.5%[0.501 µM]
COc1ccc(-n2c(NN)nc3sc4c(c3c2=O)CCCC4)cc1 | 20.7% | -2.9% | 15.7% | -5.8% | -33.1% | 50.1µM*
O=c1cc(-c2ccccc2F)[nH]c2cc3c(cc12)OCO3 | · | · | · | · | · | -7.1%[59 µM]
O=C1CCc2cc(NS(=O)(=O)c3ccc([N+](=O)[O-])cc3)cc3c2N1CCC3 | 14.6% | -30.9% | · | -5.8% | -11.7% | 35.5µM*
COc1ccc(Cl)cc1NC(=O)Cn1c(=O)n(CCC(=O)NCc2ccc3c(c2)OCO3)c(=O)c2ccccc21 | 19.4% | -36.6% | · | · | -6.5% | -14.0%[59 µM]
CCNC(=O)C1(C)CCN(Cc2ccc(-c3ccccc3)cc2)C1 (centres undefined) | · | · | · | -14.1% | · | ·
CCn1c(C)c(C)c2cc(C(=O)NCCc3ccc(C)cc3)ccc21 | 10.8% | -30.3% | · | · | ? | ?
Cc1cc(C)c2ccc(NN)nc2c1O | 41.6% | 7.4% | 50.1µM* | -3.7% | -15.7% | 31.6µM*
CCN1C(=O)[C@H]2[C@@H](c3ccc(-c4ccc(F)cc4)cc3)N[C@@](C)(C(=O)OC)[C@H]2C1=O | 18.3% | · | · | -0.2% | -15.9% | ·
CCOC(=O)CCC(=O)Nc1nnc2n1CCS2 | -7.1%[57 µM] | ? | · | · | 39.8µM* | 12.6µM*
CCN(CC)C(=O)Cn1c(SCC(=O)Nc2ccc(F)cc2)nc2ccccc21 | 14.9% | -7.6% | · | · | -9.9% | 2.4%[59 µM]
O=C(CSC(=S)N1CCOCC1)Nc1ccc(S(=O)(=O)Nc2ncccn2)cc1 | 18.8% | -4.1%[57.1 µM] | 9.9% | -7.9% | -12.2% | 29.7%
CCOC(=O)c1[nH]c2ccc(F)cc2c1NC(=O)c1ccccc1C(=O)O | 51.7% | -11.9% | -14.3% | -9.1% | -13.1% | 14.1µM*
CC1(CC(=O)Nc2ccccc2)NC(=S)N(c2ccccc2)N1 (centres undefined) | -7.3% | ? | ? | 26.7µM* | 5.62µM* | ?
CCOc1ccccc1NC(=O)c1c(NC(=O)Cc2ccc(OC)cc2)sc2c1CCC2 | 33.2% | 2.5% | · | · | -3.9% | 3.0%[59 µM]
CN1CCN(C2Cc3cc(F)ccc3Sc3ccc(Cl)cc32)CC1 (centres undefined) | 7.0% | · | · | -11.4% | ? | ·
